Data on 48 molecules can be found in PubChem BioAssay (NCATS).

The target in experiment [1] is Thyrotropin receptor (Homo sapiens) (UniProt P16473). Description: qHTS Assay for Antagonists of the Thyroid Stimulating Hormone Receptor (AID 488980). Further: series mostly up to about 58 µM; 0% is about no effect. Summed up: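 TSHR-HEK293 cells; 70 uM RO 20-1724 PDE inhibitor; compound + EC80 TSH (4 nM final); anti-cAMP cryptate antibody/cAMP-d2 in lysis buffer, 30 min RT; HTRF 665/620 nm read.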
Experiment [2] deals with D(1A) dopamine receptor (Homo sapiens) (UniProt P21728). Description: HTS Assay for Allosteric Agonists of the Human D1 Dopamine Receptor: Primary Screen for Agonists (AID 488981). Further: potency means the concentration at half of the fitted maximal effect. On activation: 0% is about no effect. The gist of the method: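 Tetracycline-induced HEK293 T-REx cells force-coupled to calcium signalling were incubated overnight at 30 C and dye-loaded at room temperature. Calcium flux over 180 s after compound addition flagged agonists; a further 180 s read after EC20 dopamine flagged potentiators.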

Experiment [3] is described as follows: Validation screen for small molecules that induce genotoxicity in human embryonic kidney (HEK293T) cells expressing luciferase-tagged ELG1 (AID 493106). Further: potency means the concentration at half of the fitted maximal effect. Summed up: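 HEK293T cells expressing luciferase-tagged ELG1, 2,000 cells/well, exposed to compound 16 hr at 37 °C, 5% CO2. Luciferase read after ONE-Glo, 30 min at room temperature; increased signal indicates genetic stress.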

Experiment [4] deals with ATPase family AAA domain-containing protein 5 (Homo sapiens) (UniProt Q96QE3). Description: Validation screen for small molecules that inhibit ELG1-dependent DNA repair in human embryonic kidney (HEK293T) cells expressing luciferase-tagged ELG1 (AID 493107).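 Further: cells co-treated with the DNA-damaging agent 5-fluorouridine alongside compound; series mostly up to about 46 µM; on the % scale 0 is the no-effect control and ±100 the full control effect; inhibitors lower the ELG1-luciferase luminescence signal; nearly all actives have a fitted effect of over 70% in size.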 Summed up: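 HEK293T cells expressing luciferase-tagged ELG1, 2,000 per well, treated with 5-fluorouridine plus compound for 16 h at 37 C. ONE-Glo luminescence after 30 min at room temperature reports ELG1 reporter level.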

Experiment [5] concerns the target Thyrotropin-releasing hormone receptor (Homo sapiens) (UniProt P34981). Description: qHTS for Small Molecule Agonists and Allosteric Enhancers of Human TRH Receptor: Validation Screen for Agonists (AID 493127;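 active means calcium activation more than 3 SD above the typical response in the agonist read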; further: 0% is about no effect). The following applies: TRH receptor agonist cell assay; at 2 µM; hits give high values. Summed up:
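TRHR cells loaded with fluo-8 calcium dye; FDSS kinetic fluorescence (Ex 480/Em 530) read at 1 s/cycle after 23 nL compound addition. Agonist-mode calcium response recorded before the 10 nM TRH (EC20) addition.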

Experiment [6] has as its target Transient receptor potential cation channel subfamily V member 1 (Homo sapiens) (UniProt Q8NER1). Description: HTS Assay for Compounds that Act as Enhancers of the Vanilloid Receptor 1 (AID 488979). Further: 0% is about no effect. The gist of the method: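 TRPV1-expressing cells loaded with Fluo-8 calcium dye; compounds added and calcium influx read kinetically for 3 min (agonist phase), then capsaicin at EC20 added and read 2 min more for enhancement. Fluorescence ex 480/em 520 nm.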

In experiment [7] the target is D(1A) dopamine receptor (Homo sapiens) (UniProt P21728). Description: HTS Assay for Allosteric Agonists of the Human D1 Dopamine Receptor: Primary Screen for Antagonists (AID 488983).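 Further: calcium flux response to an EC80 dopamine challenge measured with no-wash dye; nearly all actives have a fitted effect of over 65% in size.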 Further: potency means the concentration at half of the fitted maximal effect. Summed up:
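Tetracycline-induced HEK293 T-REx D1 line, force-coupled to calcium flux, read with no-wash calcium dye. Compound added after 10 s baseline, read 180 s for agonism, then EC80 dopamine added and read a further 180 s.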

The target in experiment [8] is ATP-dependent 6-phosphofructokinase (Trypanosoma brucei brucei) (UniProt O15648). Description: qHTS Assay to Find Inhibitors of T. brucei phosphofructokinase: hit validation (AID 492961).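 Further: luminescence reports ADP formed as PFK phosphorylates fructose-6-phosphate with ATP; series mostly up to about 51 µM; on the % scale 0 is the no-effect control and ±100 the full control effect.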 Summed up: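 PFK 1.25 nM, F6P 0.5 mM, ATP 0.1 mM, MgCl2 5 mM, 0.1 M TEA pH 8.0, Tween20 0.01%, BSA 0.1%; 45 min RT. ADP-Glo two-step detection, luminescence. qHTS titration; curve fitting with curve-class categorization.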
(In qHTS, concentration-response curves come from the screen itself.)

The target of experiment [9] is Tyrosyl-DNA phosphodiesterase 1 (Homo sapiens) (UniProt Q9NUW8). Description: Confirmation Assay for Inhibitors of Tyrosyl-DNA Phosphodiesterase (TDP1) (AID 489007). Further: potency means the concentration at half of the fitted maximal effect; nearly all actives have a fitted effect of over 40% in size. The following applies: recombinant human TDP1 enzymatic activity, dose-response. Summed up:
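Recombinant human Tdp1 (1 nM final), expressed in E. coli, preincubated 15 min with compound. Then 15 nM 5'-biotin/3'-phosphotyrosine-FITC DNA substrate added for 5 min at room temperature. AlphaScreen beads (10 ug/ml) added for 10 min; cleavage gives signal loss.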

Values without a mark were called inactive. Records with an inconclusive call do not appear. Activity calls are given as the source filed them. Unless noted, the call rests on the fitted dose curve; in most records, active means well fitted curve in the direction sought with a large enough effect; inconclusive means small, poorly fitted or top-dose-only effect, or another doubt; inactive means no such curve, though single readings can be large; an effect the other way counts as inactive or inconclusive.

Chain of Thyrotropin-releasing hormone receptor (Homo sapiens) (P34981 whole entry, looked up): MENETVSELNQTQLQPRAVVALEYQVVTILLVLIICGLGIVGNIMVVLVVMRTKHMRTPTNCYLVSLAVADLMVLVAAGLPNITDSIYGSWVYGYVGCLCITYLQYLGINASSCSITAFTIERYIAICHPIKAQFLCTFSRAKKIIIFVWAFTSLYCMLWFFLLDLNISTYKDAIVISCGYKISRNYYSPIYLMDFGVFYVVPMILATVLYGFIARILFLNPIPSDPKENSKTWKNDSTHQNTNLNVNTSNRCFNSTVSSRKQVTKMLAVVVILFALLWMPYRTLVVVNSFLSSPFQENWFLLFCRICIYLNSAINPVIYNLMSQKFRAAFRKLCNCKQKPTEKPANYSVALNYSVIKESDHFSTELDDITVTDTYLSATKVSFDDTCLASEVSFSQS
Chain of Transient receptor potential cation channel subfamily V member 1 (Homo sapiens) (Q8NER1 whole entry, looked up): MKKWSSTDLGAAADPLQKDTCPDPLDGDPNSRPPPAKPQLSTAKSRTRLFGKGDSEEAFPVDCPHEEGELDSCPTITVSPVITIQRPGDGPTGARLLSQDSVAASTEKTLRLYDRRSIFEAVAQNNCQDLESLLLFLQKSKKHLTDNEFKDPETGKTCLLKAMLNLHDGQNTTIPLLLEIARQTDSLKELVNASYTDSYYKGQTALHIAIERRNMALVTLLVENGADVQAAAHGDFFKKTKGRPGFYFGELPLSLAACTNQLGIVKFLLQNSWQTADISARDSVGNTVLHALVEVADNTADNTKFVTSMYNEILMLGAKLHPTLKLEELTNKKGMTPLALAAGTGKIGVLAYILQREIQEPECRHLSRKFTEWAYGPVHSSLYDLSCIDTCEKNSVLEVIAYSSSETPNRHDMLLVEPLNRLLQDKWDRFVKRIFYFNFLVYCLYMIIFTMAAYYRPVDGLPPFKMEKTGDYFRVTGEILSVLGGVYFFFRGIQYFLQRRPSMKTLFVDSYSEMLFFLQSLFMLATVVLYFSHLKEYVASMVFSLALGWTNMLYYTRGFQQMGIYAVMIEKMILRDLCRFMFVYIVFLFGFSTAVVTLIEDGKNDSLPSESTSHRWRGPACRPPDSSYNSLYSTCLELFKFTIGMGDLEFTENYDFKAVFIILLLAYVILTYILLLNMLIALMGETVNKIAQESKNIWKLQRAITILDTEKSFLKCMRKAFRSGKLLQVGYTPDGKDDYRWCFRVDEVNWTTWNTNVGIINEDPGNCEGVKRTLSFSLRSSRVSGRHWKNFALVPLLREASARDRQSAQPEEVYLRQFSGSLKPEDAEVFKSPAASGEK
Chain of ATPase family AAA domain-containing protein 5 (Homo sapiens) (Q96QE3 whole entry, looked up, the tested form may be a part): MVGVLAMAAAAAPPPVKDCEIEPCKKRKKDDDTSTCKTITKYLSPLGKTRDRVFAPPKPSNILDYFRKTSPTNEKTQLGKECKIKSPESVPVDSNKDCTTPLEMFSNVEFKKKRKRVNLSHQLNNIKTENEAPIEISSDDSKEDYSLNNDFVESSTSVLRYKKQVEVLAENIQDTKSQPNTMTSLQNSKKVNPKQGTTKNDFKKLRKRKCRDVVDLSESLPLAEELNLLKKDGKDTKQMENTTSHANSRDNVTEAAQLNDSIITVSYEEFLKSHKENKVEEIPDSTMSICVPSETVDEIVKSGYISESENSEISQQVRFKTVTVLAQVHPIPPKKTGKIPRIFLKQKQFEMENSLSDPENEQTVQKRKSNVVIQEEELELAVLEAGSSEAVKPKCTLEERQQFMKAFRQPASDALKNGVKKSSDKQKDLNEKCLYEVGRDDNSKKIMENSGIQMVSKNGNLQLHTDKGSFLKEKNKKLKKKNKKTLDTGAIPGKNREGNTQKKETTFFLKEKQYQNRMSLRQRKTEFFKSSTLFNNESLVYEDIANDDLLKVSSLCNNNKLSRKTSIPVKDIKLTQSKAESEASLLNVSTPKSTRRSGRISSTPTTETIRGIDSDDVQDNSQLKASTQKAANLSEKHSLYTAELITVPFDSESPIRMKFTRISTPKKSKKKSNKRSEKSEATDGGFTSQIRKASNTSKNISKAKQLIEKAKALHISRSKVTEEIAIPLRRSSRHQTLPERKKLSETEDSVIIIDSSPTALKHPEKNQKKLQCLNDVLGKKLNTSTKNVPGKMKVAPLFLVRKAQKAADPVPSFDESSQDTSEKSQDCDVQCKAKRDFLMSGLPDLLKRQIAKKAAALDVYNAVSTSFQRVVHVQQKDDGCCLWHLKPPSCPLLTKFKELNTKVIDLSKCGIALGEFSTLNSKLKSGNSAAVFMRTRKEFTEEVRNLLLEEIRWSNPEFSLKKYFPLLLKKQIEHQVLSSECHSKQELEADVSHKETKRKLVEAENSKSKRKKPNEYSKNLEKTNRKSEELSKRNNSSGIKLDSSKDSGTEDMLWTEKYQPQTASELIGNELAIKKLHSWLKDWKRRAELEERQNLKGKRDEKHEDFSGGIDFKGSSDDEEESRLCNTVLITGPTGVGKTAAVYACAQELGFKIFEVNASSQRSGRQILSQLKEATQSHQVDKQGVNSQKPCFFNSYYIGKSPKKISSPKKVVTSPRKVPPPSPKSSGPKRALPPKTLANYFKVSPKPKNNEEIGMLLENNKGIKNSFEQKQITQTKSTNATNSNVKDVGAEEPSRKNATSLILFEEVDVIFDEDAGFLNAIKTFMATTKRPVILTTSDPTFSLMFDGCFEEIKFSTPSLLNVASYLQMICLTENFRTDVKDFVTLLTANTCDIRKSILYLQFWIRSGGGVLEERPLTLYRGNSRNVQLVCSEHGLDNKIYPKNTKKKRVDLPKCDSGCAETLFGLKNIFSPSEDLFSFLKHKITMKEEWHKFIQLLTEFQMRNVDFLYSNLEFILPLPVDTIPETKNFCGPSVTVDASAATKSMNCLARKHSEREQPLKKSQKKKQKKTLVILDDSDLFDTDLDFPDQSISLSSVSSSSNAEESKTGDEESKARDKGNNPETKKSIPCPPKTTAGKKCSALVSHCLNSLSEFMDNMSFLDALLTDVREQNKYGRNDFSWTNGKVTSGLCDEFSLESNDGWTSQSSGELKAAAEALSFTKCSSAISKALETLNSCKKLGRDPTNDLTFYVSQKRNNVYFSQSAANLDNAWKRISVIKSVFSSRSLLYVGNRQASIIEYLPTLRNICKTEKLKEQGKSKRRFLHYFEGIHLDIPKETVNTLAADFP
Chain of ATP-dependent 6-phosphofructokinase (Trypanosoma brucei brucei) (O15648 whole entry, looked up): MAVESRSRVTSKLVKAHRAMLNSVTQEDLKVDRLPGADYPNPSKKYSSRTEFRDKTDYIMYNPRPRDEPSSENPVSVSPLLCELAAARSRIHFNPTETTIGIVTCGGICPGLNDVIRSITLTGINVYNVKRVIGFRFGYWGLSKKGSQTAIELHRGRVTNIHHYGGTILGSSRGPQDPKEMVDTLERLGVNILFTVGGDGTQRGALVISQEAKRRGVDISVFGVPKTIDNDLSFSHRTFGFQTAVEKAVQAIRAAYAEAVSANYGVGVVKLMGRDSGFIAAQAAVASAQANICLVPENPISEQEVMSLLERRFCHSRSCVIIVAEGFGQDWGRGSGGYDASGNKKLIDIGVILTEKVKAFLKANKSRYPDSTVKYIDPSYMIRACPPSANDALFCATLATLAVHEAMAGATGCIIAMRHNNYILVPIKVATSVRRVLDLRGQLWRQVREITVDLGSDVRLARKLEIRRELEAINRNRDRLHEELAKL
Chain of Thyrotropin receptor (Homo sapiens) (P16473 whole entry, looked up): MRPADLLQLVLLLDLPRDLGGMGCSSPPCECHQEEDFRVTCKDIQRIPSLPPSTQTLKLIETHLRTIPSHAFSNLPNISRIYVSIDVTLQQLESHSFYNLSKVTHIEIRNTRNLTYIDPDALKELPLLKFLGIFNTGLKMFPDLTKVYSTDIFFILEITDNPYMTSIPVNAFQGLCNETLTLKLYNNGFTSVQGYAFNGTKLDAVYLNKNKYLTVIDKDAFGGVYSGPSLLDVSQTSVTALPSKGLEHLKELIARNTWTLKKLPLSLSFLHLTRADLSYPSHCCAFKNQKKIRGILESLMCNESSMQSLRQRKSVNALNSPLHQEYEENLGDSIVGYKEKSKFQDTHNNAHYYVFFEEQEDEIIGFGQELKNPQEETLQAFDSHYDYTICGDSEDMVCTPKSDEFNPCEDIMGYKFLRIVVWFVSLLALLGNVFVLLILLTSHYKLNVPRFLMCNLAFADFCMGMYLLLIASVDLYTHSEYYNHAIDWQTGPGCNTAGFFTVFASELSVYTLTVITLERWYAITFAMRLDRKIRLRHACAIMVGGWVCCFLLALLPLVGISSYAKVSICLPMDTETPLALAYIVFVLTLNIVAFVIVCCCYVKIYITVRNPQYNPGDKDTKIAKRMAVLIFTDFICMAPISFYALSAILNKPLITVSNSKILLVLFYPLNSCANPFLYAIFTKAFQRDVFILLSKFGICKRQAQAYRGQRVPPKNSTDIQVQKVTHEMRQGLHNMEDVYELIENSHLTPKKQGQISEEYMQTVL
Chain of D(1A) dopamine receptor (Homo sapiens) (P21728 whole entry, looked up): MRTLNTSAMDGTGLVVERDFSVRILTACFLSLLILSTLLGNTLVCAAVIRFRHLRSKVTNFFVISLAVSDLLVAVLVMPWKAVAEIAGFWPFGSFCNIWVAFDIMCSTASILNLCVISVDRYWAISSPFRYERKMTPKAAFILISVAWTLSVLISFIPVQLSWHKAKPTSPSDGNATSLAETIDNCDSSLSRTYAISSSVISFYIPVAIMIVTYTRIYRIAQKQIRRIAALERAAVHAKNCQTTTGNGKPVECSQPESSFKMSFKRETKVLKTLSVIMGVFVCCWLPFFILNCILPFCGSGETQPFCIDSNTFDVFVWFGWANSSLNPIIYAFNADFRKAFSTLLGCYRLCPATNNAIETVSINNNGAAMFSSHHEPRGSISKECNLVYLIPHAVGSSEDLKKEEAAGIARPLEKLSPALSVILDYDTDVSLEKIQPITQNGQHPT

`CN(C)CCC=C1c2ccccc2CCc2ccccc21`: the call in experiment [1] and in [4] was inactive. The Potency result in experiment [2] and in [3] was “inactive” in each case. Also, the activation in experiment [5] was 1.31%.
Regarding `NC1CCN(c2cccc(Cl)n2)CC1`, the result in experiment [6] and in experiment [4] was inactive. For the same molecule, the Potency result in experiment [2], in experiment [7] and in [3] was “inactive” throughout. The activation in experiment [5] was 1.06%.
For the molecule `C#CCN(C)Cc1ccccc1`, the molecule was classed as inactive in experiment [1] and in experiment [4]. In addition, the Potency result in experiment [2], in [7], in experiment [8] and in experiment [3] was “inactive” each time. Further, the activation in [5] is 0.562%.
Turning to `N=c1c[n+](N2CCOCC2)[n-]o1`, the result in experiment [6] and in [1] was inactive. Also, the Potency entry in experiment [2], in [7] and in experiment [3] was “inactive” in each case. Also, in experiment [5], the activation is 0.5%.
For the molecule `COC(=O)C1=C(C)NC(C)=C(C(=O)OC)C1c1ccccc1[N+](=O)[O-]`, the outcome in experiment [6] and in experiment [1] was inactive. For the same molecule, in experiment [2], the Potency entry was “inactive”. Besides, in experiment [5], the activation was 0.938%.
For the molecule `C[C@](N)(Cc1ccc(O)cc1)C(=O)O`, the result in experiment [6], in experiment [1] and in experiment [4] was inactive. Moreover, the Potency result in [2], in experiment [7], in [8] and in experiment [3] was “inactive” throughout.
Regarding `CC(C)(C(=O)O)c1ccc(C(O)CCCN2CCC(C(O)(c3ccccc3)c3ccccc3)CC2)cc1` (centres undefined), the outcome in experiment [6], in experiment [1] and in experiment [4] was inactive. Besides, the Potency entry in experiment [2], in experiment [7] and in experiment [3] was “inactive” each time. Further, the activation in [5] is -0.125%.
Regarding `O=C1N=C(O)CN1/N=C/c1ccc(-c2ccc([N+](=O)[O-])cc2)o1`, the outcome in experiment [1] and in [4] was inactive. The Potency result in experiment [2], in experiment [7] and in experiment [3] was “inactive” each time.
Regarding `CC1=C(/C=C/C(C)=C/C=C/C(C)=C/C(=O)O)C(C)(C)CCC1`, the result in [6] and in [4] was inactive. Also, the Potency entry in [2], in experiment [7] and in experiment [3] was “inactive” in each case. Also, the activation in [5] is 0.375%.
Consider `CNC(=O)Oc1ccc2c(c1)[C@]1(C)CCN(C)[C@@H]1N2C`, for which the outcome in experiment [6], in [1] and in [4] was inactive. In addition, the Potency entry in experiment [2], in [7], in experiment [8] and in experiment [3] was “inactive” in each case. For the same molecule, the activation in experiment [5] is 1%.
For `NC(=O)c1ncn([C@@H]2O[C@H](CO)[C@@H](O)[C@H]2O)n1`, the result in experiment [6] and in [4] was inactive. In addition, the Potency entry in experiment [2], in experiment [7] and in [3] was “inactive” throughout. Besides, the activation in experiment [5] is 0.875%.
Take `O=C1OC(OC(=O)c2cccnc2Nc2cccc(C(F)(F)F)c2)c2ccccc21` (centres undefined): in experiment [8], the Potency entry is “inactive”.
With `CC(C(O)c1ccc(O)cc1)N1CCC(Cc2ccccc2)CC1` (centres undefined), in [2], the Potency was 11200 nM (active). For the same molecule, the Potency entry in experiment [8] and in [3] was “inactive” throughout. Besides, the activation in experiment [5] was 5.75%.
`C[C@]12C[C@H](O)[C@H]3[C@@H](CCC4=CC(=O)CC[C@@]43C)[C@@H]1CC[C@@H]2C(=O)CO`: the Potency entry in [2], in experiment [7], in experiment [8] and in experiment [3] was “inactive” in each case. Moreover, the call in [4] was inactive.
Regarding `CCCCOc1cc(C(=O)OCCN(CC)CC)ccc1N`, in [8], the Potency result is “inactive”.
Still for that read-out and setting: the entry for `O=c1cc[nH]c(=O)[nH]1` is “inactive”; for `NCCNCCNCCN` it is “inactive”; for `O=c1cc[nH]c(=S)[nH]1` it is “inactive”.
For the molecule `O=Cc1ccccc1C=O`, the Potency in [9] is 14100 nM (active). Besides, the Potency result in [8] was “inactive”.
On to `CC(C)(C)NCC(O)COc1ccc(NC(=O)NC2CCCCC2)cc1` (centres undefined), for which the Potency entry in [8] is “inactive”.
Take `CCN(CC)C(C)CN1c2ccccc2Sc2ccccc21` (centres undefined): the Potency result in [2], in [7] and in [3] was “inactive” throughout. In [4], the call was inactive.
Regarding `Cn1c(=O)c2c(ncn2CC2OCCO2)n(C)c1=O`, the Potency entry in [8] was “inactive”.
With `CNCCC(Oc1ccc(C(F)(F)F)cc1)c1ccccc1` (centres undefined), the outcome in experiment [1] and in experiment [4] was inactive. In addition, the Potency result in [3] is “inactive”. The activation in [5] is 22.8%.
`CCCCN(CCCC)CCCOC(=O)c1ccc(N)cc1`: the Potency entry in experiment [8] is “inactive”.
`OCCN1CCN(CCCN2c3ccccc3Sc3ccc(Cl)cc32)CC1`: the outcome in experiment [1] and in experiment [4] was inactive. In experiment [7], the Potency was 794 nM (active). Besides, the Potency entry in experiment [8] and in experiment [3] was “inactive” in each case. In experiment [5], the activation was 0.75%.
`CC(=O)c1ccc2c(c1)N(CCCN(C)C)c1ccccc1S2`: the Potency entry in [8] was “inactive”.
Turning to `CSc1ccc2c(c1)C(N1CCN(C)CC1)Cc1ccccc1S2` (centres undefined), the Potency result in [2], in [8] and in experiment [3] was “inactive” each time. Further, in experiment [7], the Potency was 316 nM (active). For the same molecule, the activation in experiment [5] was 5.38%.
In the case of `NCC(=O)CCC(=O)O`, the Potency entry in experiment [8] was “inactive”.
For the molecule `CN1CCN(C2Cc3ccccc3Sc3ccc(Cl)cc32)CC1` (centres undefined), the result in [1] was inactive. Besides, the Potency in experiment [7] is 199 nM (active). Further, the Potency result in experiment [8] and in [3] was “inactive” throughout. Besides, in experiment [5], the activation is 0.75%.
As to `CCOC(CN1CCN(CC(C)C(=O)c2ccccc2)CC1)c1ccccc1` (centres undefined), in experiment [8], the Potency result was “inactive”.
Take `O=C(O)CN1C(=O)c2cccc3cccc(c23)C1=O`: the Potency result in [8] was “inactive”.
For `Nc1ncnc2c1ncn2[C@@H]1O[C@H](CO)[C@@H](O)[C@H]1O`, the Potency result in experiment [2], in experiment [7], in experiment [8] and in experiment [3] was “inactive” in each case. For the same molecule, the molecule was classed as inactive in experiment [4].
On to `Cc1ccc(C(C)C)cc2c(C)ccc1-2`, for which the Potency entry in experiment [8] was “inactive”.
On to `CCN(CC)CCCC(C)Nc1c2ccc(Cl)cc2nc2ccc(OC)cc12` (centres undefined), for which the outcome in experiment [1] was inactive. Moreover, the Potency in experiment [2] is 11200 nM (active); in [3], 2590 nM (active). In addition, the activation in [5] was -2.88%.
`CN(C)CCCN1c2ccccc2Sc2ccc(Cl)cc21`: the molecule was called inactive in experiment [1]. The Potency result in experiment [3] was “inactive”. The activation in [5] was 11.5%.
`CC1(C)CO[C@@H](CC(=O)O)CN1`: in [8], the Potency result was “inactive”.
Still for that read-out and setting: then `CCOc1ccc2ccccc2c1C(=O)N[C@@H]1C(=O)N2[C@@H]1SC(C)(C)[C@@H]2C(=O)O`, with “inactive”; and `Cn1cc[nH]c1=S`, with “inactive”.
`OCc1cc(C(O)CNCCCCCCOCCCCc2ccccc2)ccc1O` (centres undefined): the molecule was classed as inactive in experiment [1] and in [4]. The Potency result in experiment [7], in [8] and in experiment [3] was “inactive” in each case. For the same molecule, the activation in experiment [5] is -0.25%.
As for `CC(CN(C)C)CN1c2ccccc2CCc2ccccc21` (centres undefined), the molecule was classed as inactive in experiment [1] and in experiment [4]. Further, the Potency entry in experiment [2] and in experiment [3] was “inactive” throughout. The activation in experiment [5] is 6.88%.
For `COCCOC(=O)C1=C(C)NC(C)=C(C(=O)OC/C=C/c2ccccc2)C1c1cccc([N+](=O)[O-])c1` (centres undefined), the Potency entry in [2], in experiment [7], in experiment [8] and in [3] was “inactive” in each case.
`Cc1cc(CC(=O)O)n(C)c1C(=O)c1ccc(Cl)cc1`: the Potency result in [8] was “inactive”.
Same read-out and setting: then `Oc1cccc(O)c1`, with “inactive”; and `C[C@H](N)[C@H](O)c1cccc(O)c1`, with “inactive”.
Same read-out and setting: the entry for `Cc1cc(O)cc2c1O[C@](C)(CCC[C@H](C)CCC[C@H](C)CCCC(C)C)CC2` is “inactive”; for `O=C1NS(=O)(=O)c2ccccc21` it is “inactive”.
On to `CC[C@H]1CN2CCc3cc(OC)c(OC)cc3[C@@H]2C[C@@H]1C[C@H]1NCCc2cc(OC)c(OC)cc21`, for which the Potency entry in [2] and in [7] was “inactive” each time.
In the case of `CC(C)(C)[C@]1(O)CCN2C[C@H]3c4ccccc4CCc4cccc(c43)[C@@H]2C1`, in experiment [3], the Potency result is “inactive”. Besides, the outcome in experiment [4] was inactive.
